# Measurements: PubChem BioAssay AID652054 (National Center for Advancing Translational Sciences (NCATS), 2013)
# Screen size: about 360,000 compounds; about 9,100 (2.5%) were called active. About 4% were inconclusive and are not listed. Cut-off read from the data, not from the text of the source: active = max response below about -50%; inconclusive = no clear call, values can overlap the other calls; inactive = above that. What follows is part of a selection rich in actives, with near analogues and random picks from the rest.
# Biological target: D(3) dopamine receptor (Homo sapiens) (UniProt P35462)
# Test: qHTS of D3 Dopamine Receptor Antagonist: qHTS
# Conditions: D3R cells, DiscoveRx beta-arrestin luminescence, antagonist mode; hits give low values
# Source text: D3 DARs represent a very important target for the treatment of several neuropsychiatric disorders. Indeed, one of the most promising therapeutic applications for the D3 DAR is in the area of addiction and related disorders. […] These findings have been observed with a number of addictive substances including cocaine, amphetamine, nicotine, and alcohol. […] Antagonism of the D3 DAR may also be therapeutic in the treatment of schizophrenia or psychosis. […] Since the D3 DAR is expressed in areas of the CNS associated with the control of mood and emotion, it has been hypothesized that selective antagonism of the D3 DAR may be effective in treating psychosis without inducing the motor side effects typically seen with D2 DAR antagonists.
# This part of the project aims to discover novel antagonist.
# NIH Chemical Genomics Center [NCGC]
# NIH Molecular Libraries Probe Centers Network [MLPCN]
# Assay Submitter (PI): David Sibley, NINDS
# Freshly passaged cells are plated in 1536 well white, solid bottom plates at a density of 1500 cells/well in 3microl of complete media. After an overnight incubation at 37 degrees C in 5% CO2, cells are loaded with 23nl of test compound from the compound library (as well as dopamine controls) using a 1536 pintool and incubated at 37 degrees C for 90 minutes. Two microliters of DiscoveRx reagent is then added to all cells, and they are incubated for an additional 30 - 60 minutes at room temperature. Following incubation, luminescence is measured on a ViewLux CCD-based luminometer reader using a 20 sec exposure time.
# % is set by controls: 0 for no effect and ±100 for the full control effect.
# Sequence of D(3) dopamine receptor (Homo sapiens) (P35462 whole entry, looked up): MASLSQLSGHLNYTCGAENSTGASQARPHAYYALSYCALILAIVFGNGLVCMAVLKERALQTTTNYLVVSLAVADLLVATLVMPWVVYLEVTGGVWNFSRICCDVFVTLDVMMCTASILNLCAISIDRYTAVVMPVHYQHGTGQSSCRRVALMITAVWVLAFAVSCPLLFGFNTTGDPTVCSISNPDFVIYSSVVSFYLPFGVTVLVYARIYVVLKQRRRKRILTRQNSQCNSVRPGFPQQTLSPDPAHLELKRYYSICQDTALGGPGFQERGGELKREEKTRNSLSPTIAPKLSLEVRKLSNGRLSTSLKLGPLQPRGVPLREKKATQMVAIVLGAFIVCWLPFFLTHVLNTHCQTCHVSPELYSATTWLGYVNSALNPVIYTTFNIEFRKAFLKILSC
row,Structure (SMILES),"max response, negative = inhibition"
1,CSCCC(c1nnnn1Cc1ccccc1)N1CCN(C/C=C/c2ccccc2)CC1 (stereo unspecified),-87.8% (active)
2,C[C@@H]1CCCCO[C@H](CN(C)Cc2ccccc2)[C@@H](C)CN([C@H](C)CO)C(=O)c2cc(NS(=O)(=O)c3ccc(Cl)cc3)ccc2O1,-0.783% (inactive)
3,COC(=O)c1ccc2c(c1)S(=O)(=O)NC2C (stereo unspecified),18.4% (inactive)
4,Cc1n[nH]c(=S)n1/N=C/c1ccc(Br)o1,-55% (active)
5,COc1ccc(C)cc1N(C(=O)Cn1nnc(-c2ccc(C)o2)n1)C(C(=O)NC1CCCC1)c1ccncc1 (stereo unspecified),-57.8% (active)
6,CCCOc1ccc(F)cc1-c1cc(C(=O)Nc2ccc(F)cc2)[nH]n1,12.6% (inactive)
7,CCCC(=O)N1CCC1(C)C(=O)NCc1ccc(C(C)C)cc1 (stereo unspecified),-6.82% (inactive)
8,COc1ccc(-c2ccc(CN3C(CC(C)C)C(=O)N(Cc4cn(CC5CCCCC5)nn4)CCS3(=O)=O)cc2)cn1 (stereo unspecified),0.993% (inactive)
9,O=C(CCl)Nc1ccc(Sc2ccc(NC(=O)CCl)cc2)cc1,-60.1% (active)
10,CSc1ccccc1NC(=O)CN(C)CC(=O)Nc1ccc(Cl)cc1[N+](=O)[O-],-10.8% (inactive)
11,CC(=O)Nc1cnc(-c2ccc(O)cc2C)cn1,12.9% (inactive)
12,CCOC(=O)[C@]12CCCC=C1N(Cc1ccc3c(c1)OCO3)C(=O)[C@H](CC(=O)N1CCN(C(=O)c3ccco3)CC1)C2,-0.946% (inactive)
13,CC(=O)Nc1c(-c2ccc(C)cc2)nc2ccc(Cl)cn12,-4.26% (inactive)
14,Cc1cccc(C)c1NC(=O)CN1CCN(c2ccc(F)cc2)CC1,-14.3% (inactive)
15,CCc1nc2c(OCCc3cccc(OC)c3)cccn2c1N(C)C(=O)c1ccc(C)cc1,-6.67% (inactive)
16,CC(C)(O)C#Cc1ccc(CNC[C@H]2O[C@@H](n3cnc4c(=O)[nH]c(N)nc43)[C@H](O)[C@@H]2O)s1,14.7% (inactive)
17,COc1c(O)ccc2c1CN1CCc3cc4c(cc3C1C2)OCO4 (stereo unspecified),-123% (active)
18,N#Cc1ccc(-c2ccc3nccn3c2)cc1,21.2% (inactive)
19,CN(Cc1c(F)cccc1Cl)C(=O)COC(=O)Cn1cnc2ccccc2c1=O,16% (inactive)
20,Cc1cc(Br)cn2c(Cc3cccc(F)c3)c(-c3cccc(Br)c3)nc12,0.913% (inactive)
21,CCCCCc1c(-c2cccc(Br)c2)ncn1CCc1ccccc1OC,19.8% (inactive)
22,CCOC(=O)c1c(NC(=O)COC(=O)c2ccc(S(=O)(=O)C(F)F)cc2)sc(C(=O)N(C)C)c1C,13% (inactive)

row,Structure (SMILES),"max response, negative = inhibition"
1,COc1ccccc1-n1c(C)nc2cc(C(=O)NCc3ccc4c(c3)OCO4)ccc21,-53.5% (active)
2,O=S(=O)(c1cccc(C(F)(F)F)c1)N1c2ccccc2-n2cccc2C1c1cccnc1 (stereo unspecified),9.86% (inactive)
3,Cc1ccc(CC2CC(=O)N(c3ccc4c(c3)OCCO4)C2=O)cc1 (stereo unspecified),23.1% (inactive)
4,COc1ccc(NC(=O)NC2CC3CCCC(C2)N3Cc2ccccc2)cc1 (stereo unspecified),-65.9% (active)
5,COc1ccc2[nH]cc(/C=C(/C#N)S(=O)(=O)c3ccccc3)c2c1,-50.9% (active)
6,COc1ccc(-n2nnc3c(=O)n(CC(=O)N4CCC(Cc5ccccc5)CC4)cnc32)cc1,-29.9% (inactive)
7,CC(=O)N/C(=C\c1ccccc1)C(=O)OC(C)C(=O)N(C)c1ccccc1 (stereo unspecified),-13.3% (inactive)
8,NC(CSC(c1ccccc1)(c1ccccc1)c1ccc(-c2ccccc2)cc1)C(=O)O (stereo unspecified),6.39% (inactive)
9,O=S1(=O)CC(N2CCN(CCO)CC2)CN1Cc1cn(Cc2ccc(Cl)cc2)nn1 (stereo unspecified),-11.2% (inactive)
10,CCC(=O)N1CCC(C)(C(=O)Nc2cc(OC)c(OC)c(OC)c2)C1 (stereo unspecified),16.4% (inactive)
11,Cc1ccc(NC(=O)CN2CCc3ccccc3C2)cc1,-84.2% (active)
12,CC1=C(C(=O)N2CCOCC2)CC(CC(=O)NCc2cccc3ccccc23)C(=O)N1CCC1=CCCCC1 (stereo unspecified),-26.6% (inactive)
13,COC(=O)C[C@H]1C[C@@H]2c3cc(NC(=O)Nc4ccccc4)ccc3O[C@@H]2[C@@H](CO)O1,17.9% (inactive)
14,CCN(CC)CCCNC(=O)c1cc2c(=O)[nH]c3ccc(C)cc3c2s1,-89.2% (active)
15,COc1ccc(-c2ccc(Nc3ccc(S(=O)(=O)N4CCCC4)cc3)nn2)cc1OC,39.5% (inactive)
16,Cc1ccc(N(CC(O)CN2CCCC2)S(=O)(=O)c2ccccc2)cc1 (stereo unspecified),-57.8% (active)
17,CCOc1ccccc1NC(=O)CCN1CCN(S(=O)(=O)c2ccc(OC)cc2)CC1,38.4% (inactive)
18,CC1(C)NC(=O)N(CC(=O)Nc2ccc(-c3ccccc3)cc2)C1=O,16.4% (inactive)
19,O=Cc1cn(CCOc2ccc(F)cc2)c2ccccc12,25% (inactive)
20,COc1ccc(N2CCN(Cc3ccc(Br)s3)CC2)cc1,-54.8% (active)
21,COC(=O)c1ccc2nc(-c3cccc(Br)c3)c(Cc3ccccc3C(F)(F)F)n2c1,0% (inactive)
22,CCc1nc2ccc(C(=O)NCc3ccc(OC)cc3)cn2c1N(CC)Cc1cccc(Br)c1,0% (inactive)

row,Structure (SMILES),"max response, negative = inhibition"
1,COc1ccc(C2OC(CCc3ccccc3)Cc3[nH]c(=S)[nH]c(=O)c32)cc1 (stereo unspecified),0% (inactive)
2,Cc1ccc(-c2nc3c(Cl)cc(C(F)(F)F)cn3c2Cc2cccc(Cl)c2)cc1,50.6% (inactive)
3,O=c1[nH][nH]c2c1[C@H](c1ccc(Cl)cc1)O[C@H](CCc1ccccc1)C2,-23.3% (inactive)
4,Cc1ccc([C@H]2C[C@H](O)[C@@H](n3cc(COC(=O)c4ccccc4)nn3)CN2CC2CCCCC2)cc1,1.62% (inactive)
5,Clc1cccc(Cl)c1OCCOCCNCc1ccccc1,43.5% (inactive)
6,Cc1ccc(S(=O)(=O)N2CCC(=O)N([C@H](COCc3ccccc3)Cc3ccccc3)CC2)cc1,-4.09% (inactive)
7,C[C@@H]1CN([C@H](C)CO)C(=O)CCCn2nncc2CO[C@@H]1CN(C)C(=O)OCc1ccccc1,-23.6% (inactive)
8,Cc1ccc(C(=O)NCC(=O)NC2CC2)cc1,-5.92% (inactive)
9,CC(=O)Nc1ccc(S(=O)(=O)N2CCN(CCCOc3cc(C)ccc3C)CC2)cc1,15.6% (inactive)
10,CC(C)N1C(=O)c2ccccc2NC(=O)C1C(=O)NCc1cccs1 (stereo unspecified),-19.3% (inactive)
11,O=C(CC1NCCc2ccccc21)Nc1cccc(Cl)c1 (stereo unspecified),-95.5% (active)
12,COc1cc(C(=O)CCc2ccc3c(c2)OCO3)cc(OC)c1OC,-2.22% (inactive)
13,O=C(COc1ccc(Cl)cc1[N+](=O)[O-])N1CCCCC1,-5.15% (inactive)
14,O=C(c1ccc(CS(=O)Cc2ccccc2Cl)o1)N1CCN(c2ccccc2)CC1 (stereo unspecified),2.17% (inactive)
15,NC(c1csc(NC(=O)Nc2cccc(C(F)(F)F)c2)n1)C1CCCCC1 (stereo unspecified),13.3% (inactive)
16,CC1(C)CC(=O)C=C(c2ccc(COC(=O)c3cc(F)cc(F)c3)cc2)C1=O,-13.6% (inactive)
17,CC(=O)Nc1ccc(NC(=O)CCCNC(=O)c2ccc(Cl)cc2)cc1,-16.5% (inactive)
18,CN1CCN(CCCNC(=O)c2cc3c(=O)oc4ccccc4c3s2)CC1,0% (inactive)
19,O=C(NC(=S)N1CCN(Cc2ccccc2)CC1)c1ccccc1,-1.99% (inactive)
20,Cc1ccc(CN(C)C[C@@H]2OCc3cnnn3CCCC(=O)N([C@@H](C)CO)C[C@H]2C)cc1,-25.2% (inactive)
21,CC1=C(C(=O)Nc2cccc(C(=O)NCC(C)c3ccccc3)c2)SCCO1 (stereo unspecified),104% (inactive)
22,CCc1nc2ccc(C(=O)Nc3ccc(OC)c(OC)c3)cn2c1N(C)C(=O)c1cccc(OC)c1,-28% (inactive)

row,Structure (SMILES),"max response, negative = inhibition"
1,CN1C(=O)/C(=N/OC(=O)c2ccccc2Br)c2ccccc21,0.409% (inactive)
2,O=C(NCCc1ccccc1)/C(=C\c1ccc([N+](=O)[O-])cc1)NC(=O)c1ccccc1,9% (inactive)
3,CCCOc1ccc(C2C(C(=O)c3ccc(C)o3)=C(O)C(=O)N2CCCn2ccnc2)cc1 (stereo unspecified),-63.3% (active)
4,O=[N+]([O-])c1ccc(N2CCN(c3ccc(F)cc3)CC2)cn1,1.91% (inactive)
5,CCOc1cc(/C=N/Nc2cc(C)nc3ccc(C)cc23)ccc1O,3.59% (inactive)
6,CCCNC(=O)c1cc(C2CCCCN2C(=O)OC)on1 (stereo unspecified),0% (inactive)
7,O=C(CCc1ccc(O)cc1)NN=Cc1cc(Br)ccc1O,-3.37% (inactive)
8,COc1cccc(S(=O)(=O)NCc2ccc(C(=O)NCc3ccccn3)cc2)c1,8.72% (inactive)
9,CN(Cc1cn(Cc2ccc(C(F)(F)F)cc2)nn1)C1CN(Cc2cn(Cc3ccc(C(F)(F)F)cc3)nn2)S(=O)(=O)C1 (stereo unspecified),0% (inactive)
10,CCCNC(=O)C1(C)CCCN(Cc2c(C)nn(-c3ccccc3)c2C)C1 (stereo unspecified),19.2% (inactive)
11,COc1ccc(C(CNC(=O)CSc2ccccc2)N2CCOCC2)cc1 (stereo unspecified),19.6% (inactive)
12,CCc1nc2c(OCc3ccccc3)cccn2c1N(C)C(=O)c1ccco1,-0.512% (inactive)
13,CCCCN(CC)CCNC(=O)c1[nH]c(C)c(C(C)=O)c1C,-58.3% (active)
14,CCN(CCN(C)C)C(=O)c1ccc2nc(C)c(N(C)C(=O)CCc3ccccc3)n2c1,14.8% (inactive)
15,Cc1c(C(=O)NC(C)C2CC3CCC2C3)cccc1[N+](=O)[O-] (stereo unspecified),10.2% (inactive)
16,COc1ncnc2c1ncn2CCCNCCN1CCOCC1,20.7% (inactive)
17,Cc1ccc(NC(=O)CCN2CCc3ccccc3C2)cc1,-94.8% (active)
18,CC(=O)c1cccc(S(=O)(=O)N2CCC(n3nnc4cc(F)ccc43)CC2)c1,-14.5% (inactive)
19,CC(=O)c1c(C)[nH]c(C(=O)NCc2ccc(C)cc2)c1C,-6.75% (inactive)
20,O=C(NCc1ccc2c(c1)OCO2)C12CC3CC(CC(C3)C1)C2,10.5% (inactive)
